# Results from the supplement of paper PMC3334620.
# In all, about 33,000 sequences were measured (“E-score (-0.5 to 0.5)”: median about -0.043, highest 2% from about 0.37 on). The list comes from a sample in which the highest values are over-represented; it also holds similar and randomly drawn sequences.
# Target: T1, Upc2 (UniProt Q12151)
# T1 sequence: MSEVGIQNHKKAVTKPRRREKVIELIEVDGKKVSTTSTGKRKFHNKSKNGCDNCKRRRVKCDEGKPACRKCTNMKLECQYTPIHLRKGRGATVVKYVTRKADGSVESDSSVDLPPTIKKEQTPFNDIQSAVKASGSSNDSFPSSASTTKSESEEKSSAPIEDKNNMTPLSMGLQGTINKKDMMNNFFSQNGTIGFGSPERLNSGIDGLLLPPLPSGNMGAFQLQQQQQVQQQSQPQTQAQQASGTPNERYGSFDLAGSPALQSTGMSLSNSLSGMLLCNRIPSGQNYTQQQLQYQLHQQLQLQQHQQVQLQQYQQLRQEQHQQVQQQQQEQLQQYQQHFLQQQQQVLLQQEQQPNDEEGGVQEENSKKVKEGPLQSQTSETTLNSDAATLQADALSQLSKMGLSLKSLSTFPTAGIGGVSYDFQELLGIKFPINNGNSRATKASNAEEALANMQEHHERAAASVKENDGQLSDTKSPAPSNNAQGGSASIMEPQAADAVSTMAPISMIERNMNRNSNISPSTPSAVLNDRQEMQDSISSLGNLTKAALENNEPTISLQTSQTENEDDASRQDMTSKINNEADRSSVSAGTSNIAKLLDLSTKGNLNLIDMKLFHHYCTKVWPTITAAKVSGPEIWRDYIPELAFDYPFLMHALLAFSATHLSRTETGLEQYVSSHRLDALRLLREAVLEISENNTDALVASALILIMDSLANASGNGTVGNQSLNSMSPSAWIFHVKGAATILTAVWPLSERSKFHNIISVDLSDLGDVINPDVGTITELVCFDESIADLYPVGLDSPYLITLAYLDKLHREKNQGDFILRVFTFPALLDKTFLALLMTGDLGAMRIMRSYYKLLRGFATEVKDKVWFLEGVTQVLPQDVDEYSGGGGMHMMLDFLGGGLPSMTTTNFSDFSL
# Experiment: PBM E-score (8-mer binding enrichment) (E-score (-0.5 to 0.5)); higher = stronger / more preferred TF binding
# Conditions: protein concentration: 200 nM; construct: GST-full length
# Procedure, shortened: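 For each ungapped eight-base word taken together with its reverse complement, the Universal PBM Analysis Suite assigned an E-score. Binding data came from GST-tagged yeast transcription factors, applied at about 100-200 nM, on universal all-10-mer Agilent arrays made double-stranded by primer extension. Fluorescent anti-GST marked bound protein, and scans were normalised with masliner.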
row,Sequence,PBM E-score
1,ACACGAAC,0.216
2,CCGTATGA,0.392
3,CCAGTACC,0.0225
4,TGACGACA,0.0658
5,GGACGATA,-0.181
6,CGTATGGA,0.423
7,GTCGTAAA,0.477
8,CGTATAAA,0.477
9,ATTTCGCC,0.131
10,ATGGACCA,0.0213
11,GCCGTAGC,0.0955
12,ACCAGAAC,0.0633
13,AACGATTA,0.364
14,AACGAGGC,0.444
15,TTCGAGAA,0.109
16,GACGAGAA,0.0864
17,CTCATACC,0.051
18,CAGCACGG,-0.256
19,GCCGTAAA,0.385
20,CGCCCAAG,-0.0616
21,CCCGCAAG,-0.239
22,GAGGTTTA,0.0651
23,CAACGATG,0.0412
24,CCGTCCAC,-0.0949
25,CCATACGA,0.473

row,Sequence,PBM E-score
1,ACCTGGAA,0.0285
2,CGTTTACC,0.449
3,AGGTATAC,0.339
4,CCGACAGG,-0.0268
5,GGCTGATA,-0.0951
6,AAAATGTC,0.14
7,AGTATATA,0.282
8,ACTCAGTC,-0.097
9,CCATACTA,-0.101
10,AATCGTCC,-0.0549
11,AAACGATT,0.449
12,AACGATGG,0.391
13,ATTGATAC,0.173
14,CTTAACCA,-0.0796
15,AACGAGGA,0.428
16,GGTCCCCA,-0.24
17,ACCGAACT,0.0158
18,CCTTAACA,-0.0468
19,GGGTACAA,-0.0246
20,CAAGCTTG,-0.233
21,AGAAACGA,0.4
22,CCACGATC,0.125
23,ATAGTTTG,-0.0286
24,AAAACGAT,0.265
25,CTTGTACA,-0.0692

row,Sequence,PBM E-score
1,TTATCCAA,0.0246
2,ATACGAGC,0.489
3,ACGACTCA,0.29
4,GCGGTACC,0.0215
5,AGTATGAA,0.00208
6,CAACCTCA,-0.0655
7,ACATGCGA,0.128
8,AGAACGAC,0.391
9,AGTTCAAG,0.129
10,ACGTTTCA,0.116
11,CTCCGTAC,0.376
12,CGGTATAG,0.225
13,TCTACGAA,0.335
14,CTACGAAC,0.333
15,CGCAGTAG,-0.0605
16,ATTTAACG,0.387
17,CACGAGTG,0.0785
18,CCCCTTTA,-0.129
19,AGAGCCCG,-0.0194
20,CCTATACC,0.167
21,AGTTCGTA,0.439
22,GTTAACTA,0.157
23,TTTAGAAA,0.133
24,AGATTGCT,-0.117
25,AACCTCGA,0.0605

row,Sequence,PBM E-score
1,GTTCTCCA,-0.109
2,ATCTAGCA,-0.206
3,CCGAAAAA,0.0605
4,AGCGAGTA,0.269
5,ATACGGCG,0.43
6,ACAAATTC,-0.0428
7,GCCTTCGC,-0.106
8,CCGAGGTA,0.125
9,AGCTCCAT,-0.216
10,CTCGAGCC,0.135
11,TATGCGCA,0.0561
12,CGGATACA,0.201
13,ATGGAGCA,-0.0645
14,GGAACGAA,0.464
15,ACGATTTG,0.28
16,AGTATGCC,-0.189
17,CTACGGTA,0.122
18,ACACCAGC,-0.111
19,TCGTAAAA,0.481
20,AGGGTCCC,-0.229
21,GTACGGGA,0.389
22,ACCGTAAC,0.27
23,TCCGAAGA,0.0352
24,GAAAGCCA,-0.231
25,CCGTATAA,0.483

row,Sequence,PBM E-score
1,ACTCGGTC,0.0379
2,GCTAACAC,-0.0792
3,ATATACTG,0.0777
4,GTATAGAA,0.345
5,CTAAGCTC,-0.201
6,CCGATACG,0.392
7,GTTCGTGA,0.0858
8,GCCCTTTA,-0.0758
9,AAACGAGT,0.477
10,CGAATTCA,0.0713
11,CTGTACAC,0.152
12,CGTAACGA,0.374
13,CGGGGCAG,0.131
14,ATCGACTG,0.0556
15,GGAACGTA,0.282
16,CTCAATAA,-0.213
17,CGCCAGCA,-0.169
18,TACCTGCA,-0.0203
19,CGAGCATA,0.175
20,CCGTTCGC,0.201
21,ACTTACGA,0.382
22,TTCCGGAA,-0.206
23,CAACGACC,0.221
24,AGGAGGCG,-0.326
25,CATCGATC,-0.0852

row,Sequence,PBM E-score
1,ATCGATCA,0.0619
2,GTAATATA,0.197
3,AGACGAGA,0.184
4,AACGAACT,0.371
5,GGCGCAAC,0.00488
6,ATCGTAAG,0.354
7,CGTAAATC,0.352
8,CATACGGA,0.365
9,AGCGTATC,0.166
10,ATTCGAAC,0.119
11,CGTAAATA,0.34
12,TAGTACGA,0.401
13,AAACGGGT,0.344
14,AGGAACGG,0.322
15,AGACGACC,0.132
16,CATAGGTC,-0.0923
17,AATAGCCT,-0.081
18,GAATACTA,0.104
19,CGGGCCAA,-0.307
20,AATACCGC,-0.131
21,CGTTTGCA,0.395
22,AGGCGTGC,-0.0583
23,GGACGGGA,-0.0849
24,ACCGTTTC,0.244
25,CCTTACAA,-0.227

row,Sequence,PBM E-score
1,CTTAGCGC,0.126
2,ATCATCTG,-0.129
3,CCGTAGCA,0.0702
4,GGTACGAC,0.475
5,CACAGATA,-0.136
6,CTAACGAA,0.287
7,ACGTTGCG,0.0848
8,GATTCACC,-0.129
9,CGTAAAAG,0.405
10,GCACGACC,-0.2
11,AGACGACA,0.104
12,GTGGGTCA,-0.327
13,CTGTCGTA,0.447
14,ACGTACCA,0.255
15,GTTCGTCA,-0.0278
16,GCGAACGA,0.418
17,TCGCTTAA,0.403
18,CTGGTCAA,-0.17
19,ACGAGCGG,0.369
20,TGTACACA,0.0892
21,ACTCGACC,-0.0381
22,CGTACACG,0.423
23,CGTAGGGA,-0.0318
24,ACGAGTAG,0.368
